Test results reported in PubChem BioAssay (NCATS).
Inconclusive results are not listed. A number with no mark means an inactive call. Calls of active or inactive are those of the source. Calls follow the shape of the dose curve; as a rule, active = well fitted inhibition curve with a large enough effect; inconclusive = small, poorly fitted or top-dose-only effect; inactive = flat fitted curve, though single readings scatter.

assay: P-glycoprotein substrates identified in KB-8-5-11 adenocarcinoma cell line, qHTS therapeutic library screen (AID 1346987); conditions: KB-8-5-11 (P-gp overexpressing) viability, CellTiter-Glo, 72 h; series mostly up to 44.5 µM; activity change, negative = cytotoxicity: at the top concentration; also: nearly all actives have a fitted effect of over 65% in size
In short: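 KB-8-5-11, a colchicine-selected P-gp-overexpressing KB-3-1 subline, was grown without colchicine for the assay. Cells were seeded at 500 cells/well, dosed in concentration-response and incubated 72 h at 37 degree C, 5% CO2. Viability was read by CellTiter-Glo luminescence.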
% is scaled to controls: 0 for no effect and ±100 for the full control effect; potency is read from the fitted curve at half-maximal effect.

| SMILES | Potency | activity change, negative = cytotoxicity | outcome |
| --- | --- | --- | --- |
| N#Cc1cc(CN2CCC(Nc3ncnc4sc(Cl)cc34)CC2)ccc1F | 9.2 µM (active) |  |  |
| COC1C=C(C)C(O)(CO)C2(C)CCCC(C)(C)C12 (centres undefined) |  | -18.1% |  |
| Cc1cccc(C)c1N(CCCc1cccnc1)C(=O)C(C)N (centres undefined) |  | -29.3% |  |
| CC(C)(O)C1CC(=O)C2(C)C(CCC3(C)C(c4ccoc4)OC(=O)C4OC432)C12CCC(=O)OC2 (centres undefined) |  |  | inactive [at 17.3 µM] |
| Cc1ccc(OC[C@H](O)[C@H](C)NC(C)C)c2c1CCC2 |  | 2.96% |  |
| CC(C)S(=O)(=O)Nc1ccc(F)c(C(=O)c2c[nH]c3ncc(-c4cccnc4)cc23)c1F |  | -6.3% |  |
| CN1CCC(c2cn(C)c3ccc(OS(=O)(=O)c4c(F)cccc4F)cc23)CC1 | 18.4 µM (active) |  |  |
| C=CCNC1=C2C[C@@H](C)C[C@H](OC)[C@H](O)[C@@H](C)/C=C(\C)[C@H](OC(N)=O)[C@@H](OC)/C=C\C=C(/C)C(=O)NC(=CC1=O)C2=O | 16.4 µM (active) |  |  |
| COc1ccc(NC(=O)c2ccc(-c3ccc(-c4nnc(C)o4)cc3C)cc2)cc1N1CCN(C)CC1 |  | -13.9% |  |
| Cc1cc2ncc(C(=O)NCC(C)(C)NCC(=O)N3CCC[C@H]3C#N)cn2n1 |  | 8.79% |  |
| CCCCNc1ncc2c(-c3ccc(S(=O)(=O)N4CCOCC4)cc3)nn(C3CCC(O)CC3)c2n1 (centres undefined) | 7.31 µM (active) |  |  |
| COc1cc(N2CCC(N)CC2)ccc1Nc1ncc(Cl)c(-c2c[nH]c3ccccc23)n1 | 4.11 µM (active) |  |  |
| C/C=C(\C)C(=O)OC1C=C(C)CC(OC(=O)c2ccc(O)cc2)C2C1(C)CCC2(O)C(C)C (centres undefined) |  | -21.9% [at 17.3 µM] |  |
| CCCN(CCc1ccsc1)C1CCc2c(O)cccc2C1 (centres undefined) |  | -26.1% |  |
